eIF4H FP inh – inhibitors of RNA binding by human eIF4H; Q15056; eIF4H fluorescence polarization binding assay; inhibition, % at 35 µM; hit rate 0.94% among 290,000;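 further: calls also rest on retests at 20 µM and on dose response follow-up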
MLLE-PAM2 inh – blocks PAM2 peptide binding to the PABP1 MLLE domain. P11940. GST-MLLE / FITC-PAM2 fluorescence polarization. inhibition, % at 20 µM. hit rate 0.36% among 360,000. AID 588489; in the data active means inhibition above about 35%, passing the limit was not always enough;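 further: plate controls were DMSO wells with GST-MLLE for no effect and wells lacking GST-MLLE protein for full effect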
PABP FP inh – PABP-poly(A) binding inhibition; P11940; AID 2014; inhibition, % at 35 µM; PABP-poly(A) RNA binding, fluorescence polarization; hit rate 1% among 290,000;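 further: calls also rest on retests at 20 µM and on dose response follow-up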
Efflux pump mplx – antifungal efflux pump inhibition, Nile Red retention | S. cerevisiae Candida pump triplex | inhibition, % at 10 µM | hit rate 0.44% among 330,000;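 active means plate passing quality check with inhibition over a set limit, or well fluorescence over plate mean plus 4 SD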;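 further: Nile Red retained in pooled yeast measured as flow cytometry median fluorescence; 0% = buffer negative control and 100% = Enniatin B positive control; higher means more Nile Red kept so more efflux inhibition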
UBC9 SUMO inh – SUMOylation inhibition. HTRF SUMOylation assay, SAE1/SAE2 + UBC9, in vitro. hit rate 0.36% among 290,000. P63279. inhibition, % at 35 µM. AID 2006; in the data active means inhibition above about 50%, passing the limit was not always enough; inconclusive means no clear call, values can overlap the other calls
Target sequence (P63279 whole entry, looked up): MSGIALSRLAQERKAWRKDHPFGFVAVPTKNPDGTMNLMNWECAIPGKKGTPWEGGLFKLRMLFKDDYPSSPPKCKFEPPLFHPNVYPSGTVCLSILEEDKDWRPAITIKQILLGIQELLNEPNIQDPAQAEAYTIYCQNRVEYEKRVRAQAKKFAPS
ALR inh – human ALR oxidase inhibition via reduced H2O2; P55789; purified ALR, DTT oxidation, H2O2 HRP-luminol luminescence; inhibition, % (test concentration not listed); hit rate 3.8% among 290,000;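 active means mean replicate inhibition above about 79%, with every replicate also reaching it, limit read from the data; inconclusive means only one of the two criteria met; inactive means mean below limit and not every replicate reaching it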
Starred values were filed as active, the others as inactive. Only some compounds are listed: those with a hit (about 4.7% of all), similar ones and a draw of the others. Unless noted, how the calls were made is not given here.

`CCOc1ccc(N(CC(=O)Nc2ccc(C)c(F)c2)C2=NC3CS(=O)(=O)CC3S2)cc1` (configuration not stated) gave eIF4H FP inh -6, MLLE-PAM2 inh 7, PABP FP inh -1, Efflux pump mplx 0, UBC9 SUMO inh -14 and ALR inh 17.
Screening COC(=O)C(C(=O)OC)=C(/C=C/C=C/N(C)C)N(C)C returned eIF4H FP inh 101*, MLLE-PAM2 inh 22, PABP FP inh 91*, Efflux pump mplx 0, UBC9 SUMO inh -8 and ALR inh 13.
`CCc1nnc(NS(=O)(=O)c2ccc(NC(=S)NC(=O)c3ccc(Br)cc3)cc2)s1` gave eIF4H FP inh 5, MLLE-PAM2 inh 28, PABP FP inh -8, Efflux pump mplx 5, UBC9 SUMO inh 19 and ALR inh 47.
Screening CC(Sc1ccccc1F)C(=O)Nc1ccc2c(c1)OCCO2 (configuration not stated) returned MLLE-PAM2 inh -3, Efflux pump mplx 0 and ALR inh -2.
Screening O=C(CCN1C(=O)/C(=C/c2cccs2)SC1=S)Nc1ccc(C(=O)O)c(O)c1 returned eIF4H FP inh 19, MLLE-PAM2 inh 1, PABP FP inh 13, Efflux pump mplx 0, UBC9 SUMO inh 34 and ALR inh 79*.
`CCOC(=O)c1c(-c2ccccc2)csc1NC(=O)CCN1C(=O)c2ccccc2C1=O` gave eIF4H FP inh -16, MLLE-PAM2 inh 2, PABP FP inh 2, Efflux pump mplx 0 and UBC9 SUMO inh -13.
`O=C(CN1C(=O)S/C(=C/c2cccn2-c2ccc(O)cc2)C1=O)N1CCCC1` gave eIF4H FP inh -2, MLLE-PAM2 inh 0, PABP FP inh 1, Efflux pump mplx 0 and UBC9 SUMO inh -2.
c1c2c(cc3sc(N4CCOCC4)nc13)OCO2 was read as eIF4H FP inh 0, MLLE-PAM2 inh 32, PABP FP inh 9, Efflux pump mplx 0, UBC9 SUMO inh 6 and ALR inh 97*.
For S=C1NC2(CCCCC2)NN1c1ccccc1 the results were eIF4H FP inh 1, MLLE-PAM2 inh -61, PABP FP inh -2, Efflux pump mplx 0, UBC9 SUMO inh 13 and ALR inh 98*.
For COC(=O)C1=C(C(=O)OC)[C@@H]2Nc3ccccc3[C@@]23C[C@@H](C(=O)OC)N=C3N1 the results were eIF4H FP inh -14, MLLE-PAM2 inh 11, PABP FP inh -4, Efflux pump mplx 0, UBC9 SUMO inh 8 and ALR inh 34.
Screening CC(C)C1Cc2c(sc3c2c(=O)n(-c2ccccc2)c2n[nH]c(=S)n32)CO1 (configuration not stated) returned eIF4H FP inh -10, MLLE-PAM2 inh -78, PABP FP inh -3, Efflux pump mplx 0, UBC9 SUMO inh 10 and ALR inh 94*.
`Cc1cc(N=Nc2ccccc2)c(NCC(O)C(O)C(O)CO)cc1C` (configuration not stated) gave eIF4H FP inh 1, MLLE-PAM2 inh -5, PABP FP inh 3, Efflux pump mplx 0, UBC9 SUMO inh -38 and ALR inh 98*.
COC(=O)c1ccc(CSc2nc3ccccc3s2)o1 was read as eIF4H FP inh -11, MLLE-PAM2 inh 16, PABP FP inh 16, Efflux pump mplx 0, UBC9 SUMO inh -20 and ALR inh 2.
`CCOC(=O)c1sc(NC(=O)CCN2CCC(C)CC2)c(C(=O)OCC)c1C` gave eIF4H FP inh 5, MLLE-PAM2 inh 4, PABP FP inh 5, Efflux pump mplx 0, UBC9 SUMO inh -6 and ALR inh 19.
COc1ccc(C2C(C(C)=O)=C(C)N=c3s/c(=C\c4ccco4)c(=O)n32)c(OC)c1 (configuration not stated) was read as eIF4H FP inh 42, MLLE-PAM2 inh -95, PABP FP inh 44, Efflux pump mplx 0, UBC9 SUMO inh 19 and ALR inh -2.
For Cc1cc(N/N=C2\CC(C)CC(C)(C)C2)nc2ccccc12 (configuration not stated) the results were eIF4H FP inh -9, MLLE-PAM2 inh -10, PABP FP inh -7, Efflux pump mplx 0, UBC9 SUMO inh -6 and ALR inh -21.
Cc1ccc(S(=O)(=O)N2CCOCC2)cc1NC(=O)COc1ccccc1Cc1ccccc1 was read as MLLE-PAM2 inh -4 and Efflux pump mplx 0.
For COc1cc(NC(=O)Cn2nc(-c3ccc(F)cc3)ccc2=O)ccc1-n1cnnn1 the results were eIF4H FP inh 102*, MLLE-PAM2 inh 0, PABP FP inh 12, Efflux pump mplx 0, UBC9 SUMO inh 14 and ALR inh 5.
For Fc1ccc(NC(=S)N/N=C/c2ccc(F)c(F)c2)cc1 the results were eIF4H FP inh 2, MLLE-PAM2 inh 25, PABP FP inh 1, Efflux pump mplx 0 and UBC9 SUMO inh 13.
For Cc1oc(-c2ccc(Cl)cc2)nc1CS(=O)CC(=O)NCCCN1CCOCC1 (configuration not stated) the results were eIF4H FP inh 0, MLLE-PAM2 inh 22, PABP FP inh 18, Efflux pump mplx 1, UBC9 SUMO inh -8 and ALR inh 99*.
For Fc1ccc(CNc2ccc(N3CCN(Cc4ccccc4)CC3)cc2)cc1 the results were eIF4H FP inh 14, MLLE-PAM2 inh 4, PABP FP inh -7, Efflux pump mplx 0, UBC9 SUMO inh -4 and ALR inh 89*.
For O=C(c1ccoc1)N1CCCC(N2CCN(c3cccc(Cl)c3)CC2)C1 (configuration not stated) the results were eIF4H FP inh -9, MLLE-PAM2 inh -4, PABP FP inh 1, Efflux pump mplx -1, UBC9 SUMO inh 10 and ALR inh 93*.
`Cc1ccc(S(=O)(=O)N2CCN(CC(=O)Nc3ccccc3C(=O)NC3CC3)CC2)cc1` gave MLLE-PAM2 inh 7.
For CC(C)CN1C(=O)/C(=C/c2cccs2)NC1=S the results were eIF4H FP inh -3, MLLE-PAM2 inh -77, PABP FP inh -11, Efflux pump mplx 0, UBC9 SUMO inh 5 and ALR inh 99*.
Screening CCc1ccc(CN(C)C(=O)CCc2nnc(CCc3cccc(OC)c3)o2)nc1 returned eIF4H FP inh 9, MLLE-PAM2 inh 5, PABP FP inh -5, Efflux pump mplx 0, UBC9 SUMO inh 10 and ALR inh 0.
Screening COc1cc(C2C=C(c3cccs3)Nc3ncnn32)cc(OC)c1OC (configuration not stated) returned eIF4H FP inh inconclusive, MLLE-PAM2 inh 189, PABP FP inh 22 and UBC9 SUMO inh 53*.
`Cc1ccc2c(c1)c1c(n2CC(O)CN2CCC(C)CC2)CCCC1` (configuration not stated) gave eIF4H FP inh 1, MLLE-PAM2 inh -6, PABP FP inh -13, Efflux pump mplx 0, UBC9 SUMO inh -5 and ALR inh 93*.
